# Test results from PubChem BioAssay AID1851 (National Center for Advancing Translational Sciences (NCATS), 2009).
# Out of some 16,000 compounds screened, about 5,100 (32%) were called active. Not shown: some 25% with an inconclusive outcome. The call rests on the fitted dose curve; in most records, active means well fitted curve in the direction sought with a large enough effect; inconclusive means small, poorly fitted or top-dose-only effect, or effect the other way; inactive means no such curve, though single readings can be large or run the other way. Some of the results follow.
# Molecular target: Cytochrome P450 3A4 (Homo sapiens) (UniProt P08684)
# Test: Cytochrome panel assay with activity outcomes
# Settings: recombinant CYP, pro-luciferin dealkylation, luminescence, p450-cyp3a4; series mostly up to 57.1 µM
# On the % scale 0 is the no-effect control and ±100 the full control effect.
# Sequence of Cytochrome P450 3A4 (Homo sapiens) (P08684 whole entry, looked up): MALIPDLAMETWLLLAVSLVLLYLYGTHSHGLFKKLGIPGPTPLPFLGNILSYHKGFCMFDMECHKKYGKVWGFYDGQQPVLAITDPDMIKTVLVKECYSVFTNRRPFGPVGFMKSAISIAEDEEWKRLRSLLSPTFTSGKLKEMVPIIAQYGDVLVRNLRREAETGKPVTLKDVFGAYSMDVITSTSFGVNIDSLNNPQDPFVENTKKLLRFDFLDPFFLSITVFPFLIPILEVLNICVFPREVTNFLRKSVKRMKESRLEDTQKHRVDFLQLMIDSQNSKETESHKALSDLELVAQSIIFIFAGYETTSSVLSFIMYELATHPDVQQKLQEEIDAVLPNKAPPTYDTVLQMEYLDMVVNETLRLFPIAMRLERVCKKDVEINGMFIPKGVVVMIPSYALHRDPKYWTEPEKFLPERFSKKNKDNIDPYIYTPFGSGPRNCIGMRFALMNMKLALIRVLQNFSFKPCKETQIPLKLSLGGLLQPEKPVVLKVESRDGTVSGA
Structure (SMILES),AC50,"activity, negative = inhibition"
Cc1cc(C)c(S(=O)(=O)N2CCN(c3ccc([N+](=O)[O-])c(NCc4ccco4)c3)CC2)c(C)c1,7.08 µM (active),–
CN(C)C=Nc1ccc2nn(-c3ccccc3)nc2c1,–,-3.41% [at 2.29 µM] (inactive)
Cc1[nH]n(-c2ccccc2)c(=O)c1CCOC(=O)c1cccc(C(F)(F)F)c1,3.16 µM (active),–
CCC(=O)[C@@]1(C)[C@H](C)C[C@@H]2[C@@H]3CCC4=CC(=O)C=C[C@@]4(C)[C@H]3[C@H](O)C[C@]21C,inactive,–
Cc1ccccc1C(=O)Nc1ccc(N2CCOCC2)nc1,inactive,–
CC(C)n1nnnc1SCC(=O)NCCc1ccccc1,14.1 µM (active),–
COc1ccc(C(=O)NCC(c2ccc(F)cc2)N2CCOCC2)cc1S(=O)(=O)N1CCCC1 (stereo unspecified),inactive,–
C=CCc1ccccc1OC[C@H](O)CNC(C)C,inactive,–
CCOCCCNC(=O)CCS(=O)(=O)Cc1ccc(C)cc1,inactive,–
CC(=O)c1ccc(S(=O)(=O)NC(=O)NC2CCCCC2)cc1,inactive,–
Cc1nc2nc[nH]n2c(=O)c1NC(=O)CC12CC3CC(CC(C3)C1)C2,inactive,–
CCN(CC)C[C@@H](O)CN1CCCCc2nc(C)c(C)cc21,–,-14.9% [at 11.4 µM] (inactive)
O=C(O)C1=CCCNC1,inactive,–
CC(C)OC(=O)/C(=C\c1ccc2c(c1)c1ccccc1n2C)NC(=O)c1ccccc1,1.12 µM (active),–
COc1ccc(OC)c(NC(=O)c2cc3n(n2)C(C(F)(F)F)CC(c2ccc4c(c2)OCO4)N3)c1 (stereo unspecified),3.98 µM (active),–
N#CC(C#N)=CNCCN1CCN(C=C(C#N)C#N)CC1,–,-20.1% [at 11.4 µM] (inactive)
Cc1cc2nnc(SCCCCN3C(=O)c4ccccc4C3=O)n2c2ccccc12,6.31 µM (active),–
CN(C)c1ncc2nc(-c3ccccc3)c(=O)n(CCC#N)c2n1,inactive,–
COc1ccccc1CNC(=O)CCN1C(=O)COc2ccc(C)cc21,11.2 µM (active),–
COc1ccc(Oc2ncc3nc(C)c(=O)n(C)c3n2)cc1,25.1 µM (active),–
COc1ccc2[nH]cc(CCNc3ncnc4ccc(-c5ccccc5C#N)cc34)c2c1,2 µM (active),–
COCCNC(=O)c1cn(Cc2c(F)cccc2Cl)nn1,inactive,–
Cn1cccc1C(=O)N1CCC2(CCN(Cc3ccccc3)CC2)CC1,inactive,–
CS(=O)(=O)N(Cc1cc2ccccc2[nH]c1=O)C1CCCCC1,2.24 µM (active),–
COCCn1c(=O)c(-c2cc(F)cc(F)c2)nc2cnc(N3CCOCC3)nc21,inactive,–
Cc1ccc(S(=O)(=O)Nc2ccc(=O)n(Cc3ccc(Cl)c(Cl)c3)c2)cc1,3.16 µM (active),–
